RE007 growth inh = less growth of the S. pombe RE007 Vpr strain; S. pombe RE007 Vpr strain, BacTiter-Glo ATP luminescence, 24 h; Potency, µM (titrated, usually from 92.2 µM), without a hit: at the top dose activity change, negative = less growth, usual class: inhibitors; actives 0.21% (n = 360,000); active = well fitted falling curve with a large enough effect; inconclusive = small, poorly fitted or top-dose-only effect; inactive = no such curve, though single readings can be large or run the other way; note: nearly all actives have a fitted effect of over 50% in size
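Fission yeast strain RE007, carrying one chromosomally integrated HIV-1 vpr copy, was seeded at OD 0.01 in PMG+AL medium with 23 nL pinned compound. After 24 h at 30 °C and 99% humidity, viability was read by BacTiter-Glo luminescence.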
FMDV inh = blocks foot and mouth disease virus; FMDV antiviral cell-based qHTS; Potency, µM (top dose mostly 57.9 µM), inactives show top-dose activity change, negative = inhibition, actives largely listed as inhibitors; actives 1.2% (n = 410,000); AID 1159524; calls by dose curve; tested in HEK293T cells; note: read-out not given here; nearly all actives have a fitted effect of over 45% in size
Tb PYK inh = inhibitors of Trypanosoma brucei pyruvate kinase | actives 0.12% (n = 410,000) | Potency, µM (highest dose often 76.8 µM), without a hit: at the top dose activity, negative = inhibition, most hits filed as inhibitors | TbPYK enzyme, Kinase-Glo Plus ATP luminescence, 45 min; note: nearly all actives have a fitted effect of over 50% in size
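Readout: single end-point luminescence (Kinase-Glo Plus, 10 min). Reaction conditions were TbPYK/substrate plus 130 uM ADP, 45 min at RT, pH 7.2 TEA buffer. No-enzyme wells served as controls, and data were normalized before concentration-response fitting.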
Sm TGR block = inhibitors of Schistosoma mansoni thioredoxin glutathione reductase | Q962Y6 | purified TGR, DTNB reduction, TNB absorbance 405 nm | Potency, µM (highest dose often 114 µM), without a hit: at the highest dose activity change, negative = inhibition, hits mostly inhibitors | actives 3% (n = 360,000) | AID 485364; note: nearly all actives have a fitted effect of over 60% in size
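TGR 20 nM + NADPH 100 uM (dispensed conc.), cpd preinc 15 min RT; start with NADPH (500 uM addition) then DTNB (15 mM addition). Kinetic TNB absorbance, 405 nm filter. Four-parameter Hill fit across titration.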
An asterisk follows results filed as active; ? = inconclusive; . = no result shown. The list is not random: actives were taken first. Their share in the collection is about 3.7%. Unless noted, calls come from the whole dose curve; as a rule, active = well fitted curve in the direction sought with a large enough effect; inconclusive = small, poorly fitted or top-dose-only effect, or another doubt; inactive = no such curve, though single readings can be large; an effect the other way counts as inactive or inconclusive. % is set by controls: 0 for no effect and ±100 for the full control effect; potency is the fitted concentration of half-maximal effect.

SMILES	RE007 growth inh	FMDV inh	Tb PYK inh	Sm TGR block
CCN1CCN(c2ccc(N)cc2C)CC1	-2.2%	-9.3%	2.7%	3.1%
O=C(O)CN(CC(=O)O)CC1=CC2C(=CC1=O)Oc1cc(O)c(CN(CC(=O)O)CC(=O)O)cc1C21OC(=O)c2ccccc21 (stereo not drawn)	.	-1.3%	.	.
O=C(NC1CCCCC1)C(c1cccnc1)N(C(=O)CCl)c1cccc(Cl)c1 (stereo not drawn)	11.6%	7.94µM*	2.0%	3.98µM*
CC(=O)Cc1nsc(Nc2cccc(C)c2)n1	-12.7%	23.4%	2.0%	-3.9%
CNC(=O)c1c(NC(=O)c2ccco2)sc2c1CCC2	-16.3%	14.8%	-9.4%	31.6µM*
N#CCNC1CC(=O)N(c2ccc(F)cc2)C1=O (stereo not drawn)	25.1µM*	-16.7%	-5.1%	7.08µM*
C[C@H](NC(=O)c1ccccc1)C(=O)N1CCN(Cc2ccc3c(c2)OCO3)CC1	5.6%	-15.0%	-8.2%	.
Cc1nn2c(=O)cc(COC(=O)c3cccc(NC(=O)c4cccs4)c3)nc2s1	.	10µM*	0.0%	5.2%
CN(C)c1ccc(C=c2c3ccccc3n3c2c2c([n+]3C)CCCC2)cc1	?	6.31µM*	-10.6%	.
CC(=O)O[C@@H]1C[C@@]2(C)C(c3ccoc3)C[C@H]3O[C@]32[C@]2(C)C(=O)C(O)=C3C(C)(C)C(=O)C=C[C@]3(C)C12 (stereo partly drawn)	.	25.1µM*	.	.
N#Cc1nccnc1S(=O)(=O)c1cccs1	-10.1%	?	11.4%	0.1µM*
c1ccc(-c2ncc3ccccn23)cc1	-17.3%	10.8%	-2.9%	39.8µM*
COc1cccc2cc(C(=O)Oc3ccccc3)c(=O)oc12	-13.4%	9.5%	2.5%	-16.0%
O=C(OCc1cc(=O)n2c3c(sc2n1)CCCC3)c1cccc(NC(=O)c2ccccc2F)c1	.	-2.2%	2.3%	1.2%
COc1ccc(-c2n[nH]c(=S)n2-c2ccccc2C)cc1OC	-21.7%	-8.2%	?	-27.8%
c1ccc(-c2ccc(-c3nc(-c4ccccn4)no3)cc2)cc1	39.8µM*	2.82µM*	?	-1.3%
O=C(NCCc1nnc2n1CCN(Cc1ccccn1)CC2)c1ccc(F)cc1	.	-1.1%	.	.
COc1ccc(-n2c(C)cc(/C=C3/SC(=S)N(C)C3=O)c2C)cc1	-2.6%	10.9%	-3.9%	-10.8%
CCN1C(=O)C(=Cc2ccc(C)s2)C(=O)N(CC)C1=S	-2.5%	39.8µM*	?	0.0%
COC(=O)[C@@H]1CCCN1Cc1ccc2c(c1)CN(Cc1ccc3c(c1)CCCN3C)CCO2	.	-1.6%	.	.
COCCN1CCn2c(nc3cc(NC(=O)c4ccc(OC)cc4)ccc32)C1	0.1%	-12.0%	4.3%	15.8µM*
C=CCn1c(N2CCN(c3ccc(OC)cc3)CC2)nc2c1c(=O)n(C)c(=O)n2C	3.6%	28.2µM*	-0.4%	-1.5%
CCCOc1cccc(C2C(C(=O)c3ccc(C)o3)=C(O)C(=O)N2c2nc(C)c(C(C)=O)s2)c1 (stereo not drawn)	9.4%	5.0%	-8.7%	35.5µM*
Oc1cccc2c(NC(=S)Nc3ccc(SC(F)F)cc3)cccc12	-14.4%	12.6µM*	-3.5%	-11.6%
NC(=O)C1CCN(C2CC(=O)N(Cc3cccs3)C2=O)CC1 (stereo not drawn)	?	-17.8%	-9.5%	35.5µM*
SMILES	RE007 growth inh	FMDV inh	Tb PYK inh	Sm TGR block
O=C(NC1CCCCC1)C(c1ccncc1)N(Cc1ccc2c(c1)OCO2)C(=O)C(F)(F)F (stereo not drawn)	16.4%	13.7%	-8.9%	44.7µM*
CC(=O)c1cccc(-c2ccnc3c2CC(C(=O)Nc2ccc(Cl)cc2)O3)c1 (stereo not drawn)	1.9%	?	1.3%	.
COc1ccc(-c2cn3c(n2)sc2cc(C(=O)Nc4ccc(F)cc4Cl)ccc23)cc1	.	1.9%	0.4%	1.6%
O=Cc1ccc(Sc2nnc(-c3ccccc3)o2)c([N+](=O)[O-])c1	?	0.1%	-0.4%	11.2µM*
Cc1ccc(/C=C/C(=O)O)cc1S(=O)(=O)NCc1ccco1	-21.2%	27.7%	2.5%	31.6µM*
NC(=O)c1c(NC(=O)c2nc(SCc3ccccc3F)ncc2Cl)sc2c1CCCC2	.	-23.4%	3.6%	10.4%
CCCCOc1ccccc1C1CC(=O)Nc2cc(C)c(C)cc21 (stereo not drawn)	.	?	1.5%	1.6%
Cc1cccc(CNS(=O)(=O)c2ccc(-c3coc(C)n3)cc2)c1	.	-6.3%	-2.7%	2.0%
Cc1ccc(-c2cc(-c3ccc(Cl)cc3)c(C#N)c(N)n2)o1	-19.7%	-14.6%	?	3.55µM*
COc1cccc(-c2nc3cc(SC)ccc3cc2CN(C(=O)c2csc(C)n2)C2CC2)c1	.	28.2µM*	.	.
COc1cc(C(C(=O)NCC2CCCO2)N(C(=O)Cn2nnc3ccccc32)c2ccc(OC)c(OC)c2)ccc1O (stereo not drawn)	2.8%	0.9%	-3.7%	44.7µM*
CC(=O)OC1C[C@@]2(C)C(c3ccoc3)C[C@H]3O[C@@]32[C@@]2(C)C(=O)C(O)=C3C(C)(C)C(=O)C=C[C@]3(C)C12 (stereo partly drawn)	.	7.94µM*	.	.
COc1ccc(/C=C(\C#N)c2nc(-c3cc4c(ccc5ccccc54)oc3=O)cs2)cc1O	.	-5.3%	1.8%	3.4%
Oc1ccc(Cl)cc1/C=N/c1nccs1	-1.6%	-13.7%	-2.2%	20µM*
CSc1nc(O)c(N=Nc2ccc(F)cc2F)c(=O)[nH]1	25.1µM*	-14.2%	-15.9%	-6.9%
Cc1ccccc1NC(=O)C1CCN(c2cc(-c3ccccc3)nc3ncnn23)CC1	3.1%	35.5µM*	-1.2%	-10.4%
O=C(NCCCN1CCOCC1)c1ccccc1	13.0%	-23.4%	-0.7%	-3.6%
COC(=O)c1ccccc1NS(=O)(=O)c1cc2c(cc1C)N(C)CCO2	.	79.3%	-1.6%	0.1%
COc1cccc(C(=O)NCc2ccc3[nH]c(C)cc3c2)c1	-4.0%	38.1%	-4.6%	39.8µM*
Cc1ccc(-c2cc(-c3ccc(F)cc3)c(C#N)c(N)n2)o1	?	-2.4%	?	20µM*
Cc1ccc(S(=O)(=O)CCC(=O)Nc2ccc3c(c2)OCO3)cc1	19.7%	21.2%	1.8%	-2.0%
CCCCN1C(=O)CC(Nc2ccc(CC)cc2)C1=O (stereo not drawn)	-11.2%	67.3%	-1.0%	?
O=C(NC1CC(=O)N(c2ccccc2)C1)c1cccs1 (stereo not drawn)	.	-16.1%	0.0%	7.0%
